The nature of experiment [1]: antimalarial activity against Dd2 strain (AID 2302;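 active = growth inhibition above 50% at the single 2 µM test dose, taken to imply half-maximal potency below 2 µM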;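 note: 0% = DMSO untreated growth and 100% = chloroquine plus artemisinin killed control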). Conditions: P. falciparum Dd2 in RBCs, LDH growth readout, 72 h; at 2 µM; active compounds read high.
A short description of experiment [2]: HepG2 cytotoxicity, primary screen, cytotoxicity control for P. falciparum antimalarial project, cell-based, ATP luminescence (AID 2303;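 active = inhibition above 50%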;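 note: 0% = DMSO wells and 100% = digitonin-killed cells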). Conditions: HepG2 viability, 24-48 h, at 10 µM, active compounds read high.
Experiment [3] addresses L-lactate dehydrogenase (Plasmodium falciparum (isolate CDC / Honduras)) (UniProt Q27743). Nature of the experiment: PfLDH activity inhibition – cell lysate, 3D7 strain, counter-screen for P. falciparum growth inhibition project (AID 2304).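 Note: 0% = vehicle and 100% = reference inhibitor.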 The following applies: P. falciparum 3D7 crude extract, LDH APAD/NBT absorbance; at 2 µM; active compounds read high. On the technique in general: The purpose of a counterscreen is to sort out artefacts and off-target activity.

Experiment [4] is described as follows: inhibition of 3D7 malaria parasite growth – strain 3D7 (AID 2306).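 Note: 0% = DMSO wells and 100% = chloroquine plus artemisinin control wells.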 Conditions: P. falciparum 3D7 erythrocytic growth, LDH absorbance, 72 h; at 2 µM; active compounds read high.
The target of experiment [5] is Calcium-dependent protein kinase 1 (Plasmodium falciparum (isolate 3D7)) (UniProt P62344). Nature of the experiment: PfCDPK1 kinase inhibitors, biochemical, TCAMS library (AID 1159585; cut-off not given, nearly all actives have IC50 up to about 0.98 µM;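 note: inhibitors leave more ATP so luminescence rises with inhibition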). The following applies: recombinant PfCDPK1, Kinase-Glo ATP depletion luminescence.
Sequence of Calcium-dependent protein kinase 1 (Plasmodium falciparum (isolate 3D7)) (P62344 whole entry, looked up): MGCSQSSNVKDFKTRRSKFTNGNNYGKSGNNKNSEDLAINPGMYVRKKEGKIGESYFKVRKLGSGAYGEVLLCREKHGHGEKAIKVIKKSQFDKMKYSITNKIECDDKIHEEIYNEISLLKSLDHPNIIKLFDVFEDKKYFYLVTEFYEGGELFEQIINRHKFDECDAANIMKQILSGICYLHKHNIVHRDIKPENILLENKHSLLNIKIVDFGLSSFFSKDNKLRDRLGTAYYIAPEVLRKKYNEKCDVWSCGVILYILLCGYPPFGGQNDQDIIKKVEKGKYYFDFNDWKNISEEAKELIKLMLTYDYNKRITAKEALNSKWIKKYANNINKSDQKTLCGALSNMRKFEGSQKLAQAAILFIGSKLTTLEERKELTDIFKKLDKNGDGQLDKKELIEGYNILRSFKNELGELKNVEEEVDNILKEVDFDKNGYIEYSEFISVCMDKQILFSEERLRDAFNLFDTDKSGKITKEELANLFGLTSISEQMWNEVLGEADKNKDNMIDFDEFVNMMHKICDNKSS
Experiment [6] has as its target Plasmodium falciparum protein kinase 6 (PK6, PF3D7_1337100) (UniProt Q8IDW1). The experiment in a line: PfPK6 kinase inhibitors, biochemical, TCAMS library (AID 1159586). Conditions: recombinant PfPK6, Kinase-Glo ATP depletion luminescence.
Experiment [7] deals with Protein kinase 7 (PK7), Plasmodium falciparum 3D7 (PF3D7_0213400) (UniProt Q7YTF7). The experiment in a line: inhibition of Plasmodium PK7 catalytic activity – biochemical, TCAMS antimalarial set, Kinase-Glo luminescence (AID 1159587). Conditions: recombinant PfPK7, Kinase-Glo ATP depletion luminescence.
Sequence of Protein kinase 7 (PK7), Plasmodium falciparum 3D7 (PF3D7_0213400) (Q7YTF7 1-343): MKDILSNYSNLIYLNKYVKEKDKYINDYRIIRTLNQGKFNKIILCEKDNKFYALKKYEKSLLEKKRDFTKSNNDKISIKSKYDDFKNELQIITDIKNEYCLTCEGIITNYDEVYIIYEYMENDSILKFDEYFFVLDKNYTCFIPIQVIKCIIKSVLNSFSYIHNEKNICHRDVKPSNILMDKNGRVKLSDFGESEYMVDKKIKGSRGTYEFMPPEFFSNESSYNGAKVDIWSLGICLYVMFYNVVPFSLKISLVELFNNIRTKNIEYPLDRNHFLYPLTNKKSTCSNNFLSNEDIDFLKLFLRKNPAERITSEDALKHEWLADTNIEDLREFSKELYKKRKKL
Experiment [8] has as its target Calcium-dependent protein kinase 4 (Plasmodium falciparum (isolate 3D7)) (UniProt Q8IBS5). Nature of the experiment: PfCDPK4 kinase inhibitors, biochemical, TCAMS library (AID 1159588; cut-off not given, nearly all actives have IC50 up to about 0.91 µM). The following applies: recombinant PfCDPK4, Kinase-Glo ATP depletion luminescence.

Unmarked numbers belong to inactive results. For some of these results: Results with a measured potency or affinity are listed apart. The source made the active and inactive calls. Unless noted, the rule behind the calls is not given here.

Sequence of Calcium-dependent protein kinase 4 (Plasmodium falciparum (isolate 3D7)) (Q8IBS5 whole entry, looked up): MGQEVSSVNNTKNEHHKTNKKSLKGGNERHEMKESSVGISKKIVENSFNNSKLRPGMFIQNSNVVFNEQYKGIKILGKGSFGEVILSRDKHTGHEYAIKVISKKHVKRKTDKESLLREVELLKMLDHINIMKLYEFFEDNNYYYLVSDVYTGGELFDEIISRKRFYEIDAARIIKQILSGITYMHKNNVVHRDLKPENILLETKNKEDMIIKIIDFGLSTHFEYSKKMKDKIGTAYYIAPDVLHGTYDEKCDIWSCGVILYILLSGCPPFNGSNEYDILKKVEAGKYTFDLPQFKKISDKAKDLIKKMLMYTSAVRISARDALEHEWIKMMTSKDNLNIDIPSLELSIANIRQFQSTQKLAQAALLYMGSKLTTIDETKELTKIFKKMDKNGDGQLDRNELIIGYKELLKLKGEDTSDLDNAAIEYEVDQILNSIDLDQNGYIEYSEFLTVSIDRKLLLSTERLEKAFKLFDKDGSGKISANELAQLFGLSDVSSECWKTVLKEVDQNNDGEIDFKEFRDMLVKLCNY
Sequence of Plasmodium falciparum protein kinase 6 (PK6, PF3D7_1337100) (Q8IDW1 1-305): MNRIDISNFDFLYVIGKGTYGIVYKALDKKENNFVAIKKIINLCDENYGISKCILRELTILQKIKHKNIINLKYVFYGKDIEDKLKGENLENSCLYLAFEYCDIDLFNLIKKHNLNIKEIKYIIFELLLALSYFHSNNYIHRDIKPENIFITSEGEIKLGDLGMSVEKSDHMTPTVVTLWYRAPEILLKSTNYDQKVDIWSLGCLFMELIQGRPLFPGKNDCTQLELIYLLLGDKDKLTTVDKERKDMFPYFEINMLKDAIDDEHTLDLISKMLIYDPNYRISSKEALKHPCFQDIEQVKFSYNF
Sequence of L-lactate dehydrogenase (Plasmodium falciparum (isolate CDC / Honduras)) (Q27743 whole entry, looked up): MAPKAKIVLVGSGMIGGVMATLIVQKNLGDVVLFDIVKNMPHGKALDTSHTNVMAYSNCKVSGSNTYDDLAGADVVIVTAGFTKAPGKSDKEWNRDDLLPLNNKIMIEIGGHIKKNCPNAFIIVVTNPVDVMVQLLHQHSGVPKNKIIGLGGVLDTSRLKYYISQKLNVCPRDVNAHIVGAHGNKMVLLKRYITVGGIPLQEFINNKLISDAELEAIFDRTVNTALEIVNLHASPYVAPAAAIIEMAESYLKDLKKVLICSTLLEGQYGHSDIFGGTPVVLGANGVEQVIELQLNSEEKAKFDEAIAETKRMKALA

Take `COc1ccc(NC2=C(c3ccccc3)C(=O)c3ccccc32)cn1`: the growth inhibition was 84% (active) in experiment [1] and 96% (active) in experiment [4]. The inhibition (in general, the drop in the measured response relative to a control, in per cent) is -9% in experiment [2] and 2% in experiment [3]. For the same compound, the result in experiment [5], in experiment [6], in experiment [7] and in experiment [8] was inactive.
Consider `OC[C@H]1CCCN1CC#Cc1cc2c(Nc3ccc(OCc4cccc(F)c4)c(Cl)c3)ncnc2s1`, for which the growth inhibition in experiment [1] is 6%; in experiment [4], 89% (active). Moreover, the inhibition in experiment [2] is 13%; in experiment [3], -2%. Besides, the outcome in experiment [5], in experiment [6], in experiment [7] and in experiment [8] was inactive.
`CCc1cc(NC2CCN(C)CC2)nc(Nc2ccc(C)cc2)n1`: the growth inhibition in experiment [1] was 11%; in experiment [4], 95% (active). Moreover, the values for the inhibition in experiment [2] and in experiment [3] were 3% and -7%, respectively. Moreover, the result in experiment [5], in experiment [6], in experiment [7] and in experiment [8] was inactive.
For the compound `Cc1ccc(NC(=O)c2ccc3ncccc3c2)cc1OC1CCN(C(C)C)C1` (stereo not given), the growth inhibition is 37% in experiment [1] and 95% (active) in experiment [4]. In addition, the results for the inhibition in experiment [2] and in experiment [3] were 12% and 1%, respectively. In addition, the outcome in experiment [5], in experiment [6], in experiment [7] and in experiment [8] was inactive.
For `O=[N+]([O-])c1ccc(N2CCCN(C(=S)Nc3ccc(F)cc3Br)CC2)nc1`, the growth inhibition is 99% (active) in experiment [1] and 100% (active) in experiment [4]. Also, the inhibition in experiment [2] was 4%; in experiment [3], -3%. The result in experiment [5], in experiment [6], in experiment [7] and in experiment [8] was inactive.
Take `Cn1nccc1C(=O)NCCNCc1ccc(-c2cccc(-c3nc4ccccc4[nH]3)c2)cc1`: the figures for the growth inhibition in experiment [1] and in experiment [4] were 87% (active) and 101% (active), respectively. The inhibition was 35% in experiment [2] and 2% in experiment [3]. Besides, the result in experiment [5], in experiment [6], in experiment [7] and in experiment [8] was inactive.
As to `NCc1cccc(-c2ccc3ccnc(N)c3c2)c1`, the growth inhibition in experiment [1] is 96% (active); in experiment [4], 101% (active). The inhibition in experiment [2] is 7%; in experiment [3], 0%. In addition, the result in experiment [5], in experiment [6], in experiment [7] and in experiment [8] was inactive.
On to `CN(C)Cc1cccc(-c2cnc(N)c(-c3nc4ccc(S(C)(=O)=O)cc4[nH]3)c2)c1`, for which the figures for the growth inhibition in experiment [1] and in experiment [4] were 61% (active) and 100% (active), respectively. Further, the inhibition is 27% in experiment [2] and -2% in experiment [3]. For the same compound, the outcome in experiment [5], in experiment [6], in experiment [7] and in experiment [8] was inactive.
With `CCOC(=O)c1ccc(NC(=O)Nc2ccc(-c3ccc(-c4nc5c(C)cccc5[nH]4)s3)cc2)cc1`, the growth inhibition in experiment [1] was 100% (active); in experiment [4], 101% (active). Also, the inhibition in experiment [2] is 60% (active); in experiment [3] it was -4%. Further, the outcome in experiment [5], in experiment [6], in experiment [7] and in experiment [8] was inactive.
Consider `c1cc(CN2CCN(CCN3CCOCC3)CC2)cc(-c2ccc(-c3nc4ccccc4[nH]3)cc2)c1`, for which the growth inhibition in experiment [1] and in experiment [4] was 100% (active) each time. The inhibition in experiment [2] was 23%; in experiment [3], -8%. For the same compound, the result in experiment [5], in experiment [6], in experiment [7] and in experiment [8] was inactive.
Take `O=C(Nc1ccc(Cl)cc1C(=O)Nc1cccc(F)c1)c1ccc([N+](=O)[O-])cc1`: the values for the growth inhibition in experiment [1] and in experiment [4] were 54% (active) and 89% (active), respectively. In addition, the inhibition was 10% in experiment [2] and 0% in experiment [3]. Moreover, the result in experiment [5], in experiment [6], in experiment [7] and in experiment [8] was inactive.
On to `Cc1cccc2[nH]c(-c3ccc(-c4ccc(NC(=O)Nc5ccc(F)c(F)c5F)cc4)cc3)nc12`, for which the growth inhibition in experiment [1] was 97% (active); in experiment [4], 100% (active). For the same compound, the figures for the inhibition in experiment [2] and in experiment [3] were 51% (active) and -1%, respectively. Further, the outcome in experiment [5], in experiment [6], in experiment [7] and in experiment [8] was inactive.
On to `O=S(=O)(NCCN1CCCC1)c1ccc(-c2ccc(CNC3Cc4ccccc4C3)cc2)cc1F`, for which the growth inhibition was 75% (active) in experiment [1] and 101% (active) in experiment [4]. The inhibition is 33% in experiment [2] and -1% in experiment [3]. Further, the result in experiment [5], in experiment [6], in experiment [7] and in experiment [8] was inactive.
With `Cc1ccc(CN(Cc2ccc(C(=O)N(C)C)cc2)Cc2ccc3c(c2)OCCO3)cc1C`, the growth inhibition in experiment [1] was 87% (active); in experiment [4], 91% (active). Also, the inhibition is 10% in experiment [2] and 0% in experiment [3]. The outcome in experiment [5], in experiment [6], in experiment [7] and in experiment [8] was inactive.
As for `Cc1cc(CN2CC[C@H](NC(=O)c3ccc(Cl)c(Cl)c3)C2)ccc1OCCCN(C)C`, the values for the growth inhibition in experiment [1] and in experiment [4] were 35% and 99% (active), respectively. The inhibition was 41% in experiment [2] and 0% in experiment [3]. The outcome in experiment [5], in experiment [6], in experiment [7] and in experiment [8] was inactive.
Turning to `O=C(Nc1ccccc1)N(Cc1ccc(-c2ccc(CNCc3ccc4c(c3)OCO4)cc2)cc1)C1CCN(Cc2ccccc2)CC1`, the growth inhibition in experiment [1] is 41%; in experiment [4], 98% (active). For the same compound, the inhibition in experiment [2] was 21%; in experiment [3], -1%. Moreover, the outcome in experiment [5], in experiment [6], in experiment [7] and in experiment [8] was inactive.
On to `Cc1cc(C2CCN(CCCCNC(=O)c3ccc(NC(=O)c4ccc(Cl)cc4)cc3)CC2)c(C)cc1OCc1ccccn1`, for which the growth inhibition in experiment [1] is 65% (active); in experiment [4] it was 96% (active). Moreover, the values for the inhibition in experiment [2] and in experiment [3] were 18% and 3%, respectively. Also, the outcome in experiment [5], in experiment [6], in experiment [7] and in experiment [8] was inactive.
With `CN1CCCc2ccc(NC(=O)c3ccc(-c4cc(C(F)(F)F)nn4C)s3)cc2C1`, the growth inhibition in experiment [1] is 34%; in experiment [4] it was 88% (active). For the same compound, the inhibition in experiment [2] is 16%; in experiment [3], -1%. In addition, the outcome in experiment [5], in experiment [6], in experiment [7] and in experiment [8] was inactive.
As to `O=c1cc(NCCCNCc2cc3c(Cl)cc(Cl)cc3[nH]2)[nH]c2ccccc12`, the growth inhibition in experiment [1] was -2%; in experiment [4], 101% (active). For the same compound, the figures for the inhibition in experiment [2] and in experiment [3] were -10% and -3%, respectively. Besides, the result in experiment [5], in experiment [6], in experiment [7] and in experiment [8] was inactive.
In the case of `CCOc1cc(C(=O)NCc2cccc(C(F)(F)F)c2)ccc1-c1nc2ccc(Cl)cc2[nH]1`, the growth inhibition in experiment [1] was 31%; in experiment [4], 88% (active). Further, the inhibition in experiment [2] was 7%; in experiment [3], -6%. Moreover, the outcome in experiment [5], in experiment [6], in experiment [7] and in experiment [8] was inactive.

The record behind these values is PubChem BioAssay.
